Consider five molecules from PubChem BioAssay (NCATS).

In experiment [1] the target is Alpha-galactosidase A (Homo sapiens) (UniProt P06280). The experiment is described as follows: Counterscreen for Glucocerebrosidase Inhibitors: qHTS Assay for Human alpha-Galactosidase at pH 4.5 (AID 992). Note: 0% is about no effect. The method in brief:
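Fluorogenic 4-MU alpha-D-galactoside (80 uM) hydrolysis, 2 nM enzyme, pH 4.5 citrate buffer + 0.005% Tween-20; 20 min RT; NaOH/glycine pH 10 stop; Ex365/Em440. Compounds titrated 0.7 nM–77 uM; Hill-equation AC50.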

The target in experiment [2] is alpha-glucosidase (Oryza sativa, rice) (UniProt Q653V4). The experiment is described as follows: Counterscreen for Glucocerebrosidase Inhibitors: qHTS Assay for Rice alpha-Glucosidase at pH 5.0 (AID 997).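 Note: 0% = full activity with enzyme and -100% = basal without enzyme.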 In short, it runs like this: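 Endpoint fluorogenic assay at pH 5.0: compounds (0.7 nM to 77 uM) titrated against 4 nM rice enzyme and 400 uM 4-MU-alpha-glucoside for 20 min at room temperature; NaOH/glycine stop, read ex 365/em 440 nm, Hill-fitted AC50.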

Experiment [3] can be described thus: qHTS Assay for Lipid Storage Modulators (AID 1519; calls by dose curve; for activity change, negative = inhibition: % is set by controls: 0 for no effect and ±100 for the full control effect). The settings on record: Drosophila S3 cells, BODIPY lipid droplet/cell ratio, laser cytometry, cells loaded with oleic acid. In short, it runs like this:
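Cells seeded at 5,000 per well were treated with compounds over a concentration series and loaded with oleic acid (400 uM, as added). Lipid droplet fluorescence (488 nm excitation, 500-530 nm channel) was read by laser-scanning cytometry and normalized to 20 uM Triacsin C.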

Experiment [4] has as its target DNA repair nuclease/redox regulator APEX1 (Homo sapiens) (UniProt P27695). Nature of the experiment: qHTS Validation Assay for Inhibitors of the Human Apurinic/apyrimidinic Endonuclease 1 (APE1) (AID 1705;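 note: TAMRA fluorescence gain over two minutes as APE1 cuts a quenched THF abasic duplex; % is set by controls: 0 for no effect and ±100 for the full control effect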). The method in brief: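 Endonuclease activity of human APE1 is followed as dequenching when the enzyme incises a tetrahydrofuran abasic site in a short duplex labelled 5'-TAMRA/3'-BHQ-2 (50 nM final), after 15 min enzyme–compound preincubation at room temperature.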
On the technique in general: qHTS replaces the single test concentration by a dilution series.

Experiment [5] in a line: Counterscreen for APE1 Inhibitors: Fluorescent Dye Displacement Validation Assay (AID 1707).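 Note: plate controls were ThO with dsDNA and no compound for no effect and ThO without dsDNA for full effect.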 The method in brief:
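Endpoint fluorescence read at 480 nm excitation / 540 nm emission; DNA-binding compounds lower signal by displacing 250 nM Thiazole Orange from 50 nM dsDNA containing a tetrahydrofuran abasic site, Tris-HCl pH7.5 buffer with NaCl and MgCl2.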
(The purpose of a counterscreen is to sort out artefacts and off-target activity.)

In experiment [6] the target is Endonuclease 4 (Escherichia coli (strain K12)) (UniProt P0A6C1). Nature of the experiment: Counterscreen for APE1 Inhibitors: qHTS Validation Assay for Inhibitors of Endonuclease IV (AID 1708). Note: % is set by controls: 0 for no effect and ±100 for the full control effect. In short, it runs like this: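 Read-out: fluorescence rise (ex 525/em 598 nm) from incision of a TAMRA/BHQ-2 double-stranded THF abasic-site substrate (50 nM), measured kinetically; third-minus-first read difference gave reaction progress. Enzyme 2 nM.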

Experiment [7] in a line: qHTS for differential inhibitors of proliferation of Plasmodium falciparum line 7G8 (AID 1815).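 Note: parasite growth measured after three days of incubation; plate controls were vehicle wells for no effect and reference inhibitor wells for full effect.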
Experiment [8] is described as follows: qHTS for differential inhibitors of proliferation of Plasmodium falciparum line GB4 (AID 1816).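 Note: parasite growth measured after 72 h incubation; 0% = vehicle DMSO and -100% = reference inhibitor.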
The nature of experiment [9]: Cell Viability - LYMP2-008 (AID 980). Note: % is set by controls: 0 for no effect and ±100 for the full control effect; nearly all actives have a fitted effect of over 60% in size. The method in brief:
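Luminescent ATP read-out (CellTiter-Glo, 30 min RT) after 24 hr compound exposure at 37 C of human lymphoblastoid cells in complete medium. Decrease in ATP taken as cytotoxicity; AC50 derived by standard Hill fit of qHTS concentration-response data.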

Experiment [10] in a line: Cell Viability - LYMP2-010 (AID 981).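 Note: cells exposed to compound for 24 hours at 37 °C; % is set by controls: 0 for no effect and ±100 for the full control effect; nearly all actives have a fitted effect of over 55% in size.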 The method in brief: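 qHTS cytotoxicity, 1536-well: 2500 cells/well, 5 hr settle, 24 hr compound at 37 C, CellTiter-Glo 30 min RT, luminescence read. Decrease in ATP = toxicity; AC50 via standard Hill equation. Positive control tetraoctylammonium bromide.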
Experiment [11] is described as follows: Cell Viability - LYMP2-012 (AID 982).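 Note: cellular ATP by luciferase luminescence where a drop means cytotoxicity; cells exposed to compound for one day before reading; 0% = DMSO only and full loss = 92 µM tetraoctylammonium bromide; nearly all actives have a fitted effect of over 55% in size.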
Experiment [12] in a line: Cell Viability - LYMP2-014 (AID 983).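 Note: plate controls were DMSO only for no effect and 92 µM tetraoctylammonium bromide for full effect; nearly all actives have a fitted effect of over 50% in size.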 The method in brief:
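2500 cells/well, 5 hr 37 C; cpd 24 hr 37 C, complete medium; CellTiter-Glo 30 min RT, luminescence; ATP loss = toxicity; AC50 via Hill eqn; tetraoctylammonium bromide positive control.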

Experiment [13] in a line: Cell Viability - LYMP2-016 (AID 984).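 Note: cells exposed to compound for 24 hours at 37 °C; % is set by controls: 0 for no effect and ±100 for the full control effect; nearly all actives have a fitted effect of over 55% in size.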 The method in brief: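 Acute toxicity in a Coriell human lymphoblastoid line is scored as loss of intracellular ATP over 24 h of treatment in complete medium. CellTiter-Glo signal is fitted across concentrations with the Hill equation to give AC50.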
A short description of experiment [14]: Cell Viability - LYMP2-018 (AID 985).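 Note: plate controls were DMSO only for no effect and tetraoctylammonium bromide at 92 µM for full effect; nearly all actives have a fitted effect of over 50% in size.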 The method in brief: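 2500 cells/well; 5 hr 37 C; cmpd 24 hr 37 C, complete medium; CellTiter-Glo 30 min RT; luminescence. Tetraoctylammonium bromide positive control. AC50 via Hill fit.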
The nature of experiment [15]: Cell Viability - LYMP2-020 (AID 986).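 Note: plate controls were DMSO only for no effect and tetraoctylammonium bromide at 92 µM for full effect; nearly all actives have a fitted effect of over 55% in size.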 In short, it runs like this: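 qHTS, 2500 cells/well; 5 hr then 24 hr compound exposure, 37 C; CellTiter-Glo luminescence after 30 min RT; ATP decrease taken as cytotoxicity; AC50 via Hill equation; tetraoctylammonium bromide positive control.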
A short description of experiment [16]: Cell Viability - LYMP2-022 (AID 987). In short, it runs like this:
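Luminescent ATP read-out (CellTiter-Glo, 30 min, RT) after 24 hr, 37 C compound exposure of 2500 human lymphoblastoid cells/well in complete medium. Cytotoxicity taken as concentration-dependent ATP loss; AC50 from standard Hill equation.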

A short description of experiment [17]: Cell Viability - LYMP2-024 (AID 988).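 Note: plate controls were DMSO only for no effect and 92 µM tetraoctylammonium bromide for full effect; nearly all actives have a fitted effect of over 60% in size.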 In short, it runs like this:
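ATP-based luminescence (CellTiter-Glo, 30 min RT) after 24 h compound exposure at 37 C of 2500 lymphoblastoid cells/well; decrease in ATP taken as cytotoxicity. qHTS concentration-response fitted to standard Hill equation for AC50.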

A short description of experiment [18]: Cell Viability - LYMP2-026 (AID 989). Note: % is set by controls: 0 for no effect and ±100 for the full control effect; nearly all actives have a fitted effect of over 50% in size. The method in brief: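 qHTS cytotoxicity: 2500 cells/well, 5 hr 37 C, compound 24 hr 37 C, CellTiter-Glo 30 min RT, luminescence. Tetraoctylammonium bromide positive control. AC50 via standard Hill fit.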
The nature of experiment [19]: Cell Viability - LYMP1-002 - Assay at 24 hr (AID 993). Note: % is set by controls: 0 for no effect and ±100 for the full control effect. The method in brief:
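CellTiter-Glo luminescence (intracellular ATP) after 24 h compound exposure, 37 C, in LYMP1-002 human lymphoblastoid cells; decreased ATP taken as cytotoxicity. AC50 from standard Hill fit of concentration-response curves.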

A short description of experiment [20]: Cell Viability - LYMP1-002 - Assay at 40 hr (AID 994).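 Note: 0% = DMSO only and full inhibition = 92 µM tetraoctylammonium bromide; nearly all actives have a fitted effect of over 60% in size.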 The method in brief:
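qHTS cytotoxicity; 2500 cells/well, 5 hr 37 C settle, compound 40 hr 37 C. CellTiter-Glo, 30 min RT, luminescence (ATP). Concentration-response, Hill fit → AC50. Pos. ctrl tetraoctylammonium bromide.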

“And” between values parts separate entries of the source, which are not always exact repeats. Equal entries are not always repeated. Inconclusive results are not listed. The source made the active and inactive calls. Unless noted, calls come from the whole dose curve; as a rule, active = well fitted curve in the direction sought with a large enough effect; inconclusive = small, poorly fitted or top-dose-only effect, or another doubt; inactive = no such curve, though single readings can be large; an effect the other way counts as inactive or inconclusive.

DNA repair nuclease/redox regulator APEX1 (Homo sapiens), sequence (P27695 whole entry, looked up): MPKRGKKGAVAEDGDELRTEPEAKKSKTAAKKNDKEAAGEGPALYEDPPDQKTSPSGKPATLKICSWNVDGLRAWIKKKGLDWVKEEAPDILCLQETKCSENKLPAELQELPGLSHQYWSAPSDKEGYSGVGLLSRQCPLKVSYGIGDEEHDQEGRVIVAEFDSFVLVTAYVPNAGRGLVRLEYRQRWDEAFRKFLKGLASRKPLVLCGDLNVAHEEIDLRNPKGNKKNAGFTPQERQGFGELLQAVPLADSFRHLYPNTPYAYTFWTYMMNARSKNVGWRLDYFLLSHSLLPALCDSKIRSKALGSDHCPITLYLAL
Alpha-galactosidase A (Homo sapiens), sequence (P06280 whole entry, looked up): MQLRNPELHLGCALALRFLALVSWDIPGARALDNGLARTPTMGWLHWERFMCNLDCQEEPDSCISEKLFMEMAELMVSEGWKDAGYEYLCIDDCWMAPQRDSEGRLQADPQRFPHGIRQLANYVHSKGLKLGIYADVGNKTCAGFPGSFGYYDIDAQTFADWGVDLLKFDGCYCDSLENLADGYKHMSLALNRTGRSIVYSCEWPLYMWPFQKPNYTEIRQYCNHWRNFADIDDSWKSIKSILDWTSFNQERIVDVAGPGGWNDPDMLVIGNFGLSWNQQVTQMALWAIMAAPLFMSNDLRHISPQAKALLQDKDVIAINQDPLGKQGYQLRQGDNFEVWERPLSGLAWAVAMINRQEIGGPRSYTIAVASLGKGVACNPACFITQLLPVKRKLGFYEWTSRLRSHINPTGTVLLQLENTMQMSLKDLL

With `COc1ccc2c(c1OC)C(=O)OC2[C@H]1c2c(cc3c(c2OC)OCO3)CCN1C` (stereo partly drawn), the molecule was classed as inactive in experiment [1] and in [2].

Turning to `OCC(O)C(O)C(O)CO` (stereo not drawn), the activity change, negative = inhibition in experiment [3] (at 57.5 µM (top of the series)) was -0.297% (inactive) and 2.14% (inactive). The max response in experiment [3] (measured here: cell count channel max response) is 13.1% and 19.4%; in experiment [3] (measured here: lipid channel max response) it was 16.9% and 22.3%.

Consider `N=c1ccn2c(n1)O[C@H]1[C@@H](O)[C@@H](CO)O[C@H]12`, for which the molecule was called inactive in experiment [4], in experiment [5], in [6], in experiment [7] and in experiment [8].

Consider `CN(C)CC[C@H](c1ccc(Cl)cc1)c1ccccn1`, for which the result in experiment [2] was inactive.

On to `Cc1cc(O)c2c(c1)C(=O)c1cccc(O)c1C2=O`, for which the call in experiment [9], in experiment [10], in experiment [11], in experiment [12], in experiment [13] and in [14] was inactive. The call in [15], in experiment [16], in experiment [17], in experiment [18], in experiment [19] and in experiment [20] was inactive.
